{"source": "ChEMBL document CHEMBL1961873", "about": "“Compounds: GSK PKIS; Assays: Nanosyn kinase panel” (2012)", "key": {"[1]": {"target": "RAC-alpha serine/threonine-protein kinase (Homo sapiens) (UniProt P31749)", "details": "at 0.1 µM"}, "[2]": {"target": "RAC-alpha serine/threonine-protein kinase (Homo sapiens) (UniProt P31749)", "details": "at 1 µM"}, "[3]": {"target": "RAC-beta serine/threonine-protein kinase (Homo sapiens) (UniProt P31751)", "details": "at 0.1 µM"}, "[4]": {"target": "RAC-beta serine/threonine-protein kinase (Homo sapiens) (UniProt P31751)", "details": "at 1 µM"}, "[5]": {"target": "RAC-gamma serine/threonine-protein kinase (Homo sapiens) (UniProt Q9Y243)", "details": "at 0.1 µM"}, "[6]": {"target": "RAC-gamma serine/threonine-protein kinase (Homo sapiens) (UniProt Q9Y243)", "details": "at 1 µM"}, "[7]": {"target": "G protein-coupled receptor kinase 6 (Homo sapiens) (UniProt P43250)", "details": "at 0.1 µM"}, "[8]": {"target": "G protein-coupled receptor kinase 6 (Homo sapiens) (UniProt P43250)", "details": "at 1 µM"}, "[9]": {"target": "Rhodopsin kinase GRK7 (Homo sapiens) (UniProt Q8WTQ7)", "sequence (Q8WTQ7 whole entry)": "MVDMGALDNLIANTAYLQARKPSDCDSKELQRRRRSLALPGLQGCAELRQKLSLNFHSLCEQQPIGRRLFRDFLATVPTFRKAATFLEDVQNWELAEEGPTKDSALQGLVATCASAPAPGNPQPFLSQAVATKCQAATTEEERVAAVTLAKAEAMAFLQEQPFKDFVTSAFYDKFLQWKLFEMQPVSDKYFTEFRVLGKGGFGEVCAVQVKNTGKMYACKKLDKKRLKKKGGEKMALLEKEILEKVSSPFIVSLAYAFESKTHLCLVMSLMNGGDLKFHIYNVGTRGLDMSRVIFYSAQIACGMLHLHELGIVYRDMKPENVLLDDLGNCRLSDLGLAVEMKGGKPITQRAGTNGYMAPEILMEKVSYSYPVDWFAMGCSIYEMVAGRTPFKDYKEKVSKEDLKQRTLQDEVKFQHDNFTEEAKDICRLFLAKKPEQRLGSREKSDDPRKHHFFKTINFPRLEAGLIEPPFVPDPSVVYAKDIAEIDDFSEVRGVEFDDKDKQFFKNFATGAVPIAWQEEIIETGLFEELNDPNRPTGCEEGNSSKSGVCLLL", "details": "at 0.1 µM"}, "[10]": {"target": "Rhodopsin kinase GRK7 (Homo sapiens) (UniProt Q8WTQ7)", "details": "at 1 µM"}, "[11]": {"target": "Serine/threonine-protein kinase MRCK alpha (Homo sapiens) (UniProt Q5VT25)", "details": "at 0.1 µM"}, "[12]": {"target": "Serine/threonine-protein kinase MRCK alpha (Homo sapiens) (UniProt Q5VT25)", "details": "at 1 µM"}, "[13]": {"target": "Serine/threonine-protein kinase MRCK beta (Homo sapiens) (UniProt Q9Y5S2)", "details": "at 0.1 µM"}, "[14]": {"target": "Serine/threonine-protein kinase MRCK beta (Homo sapiens) (UniProt Q9Y5S2)", "details": "at 1 µM"}, "[15]": {"target": "Ribosomal protein S6 kinase alpha-5 (Homo sapiens) (UniProt O75582)", "details": "at 0.1 µM"}, "[16]": {"target": "Ribosomal protein S6 kinase alpha-5 (Homo sapiens) (UniProt O75582)", "details": "at 1 µM"}, "[17]": {"target": "Ribosomal protein S6 kinase alpha-4 (Homo sapiens) (UniProt O75676)", "details": "at 0.1 µM"}, "[18]": {"target": "Ribosomal protein S6 kinase alpha-4 (Homo sapiens) (UniProt O75676)", "details": "at 1 µM"}, "[19]": {"target": "Ribosomal protein S6 kinase beta-1 (Homo sapiens) (UniProt P23443)", "details": "at 0.1 µM"}, "[20]": {"target": "Ribosomal protein S6 kinase beta-1 (Homo sapiens) (UniProt P23443)", "details": "at 1 µM"}, "[21]": {"target": "3-phosphoinositide-dependent protein kinase 1 (Homo sapiens) (UniProt O15530)", "details": "at 0.1 µM"}, "[22]": {"target": "cAMP-dependent protein kinase catalytic subunit alpha (Homo sapiens) (UniProt P17612)", "details": "at 0.1 µM"}, "[23]": {"target": "cAMP-dependent protein kinase catalytic subunit alpha (Homo sapiens) (UniProt P17612)", "details": "at 1 µM"}, "[24]": {"target": "Protein kinase C alpha type (Homo sapiens) (UniProt P17252)", "details": "at 0.1 µM"}, "[25]": {"target": "Protein kinase C alpha type (Homo sapiens) (UniProt P17252)", "details": "at 1 µM"}, "[26]": {"target": "Protein kinase C beta type (Homo sapiens) (UniProt P05771)", "sequence (P05771 2-671 limits assumed)": "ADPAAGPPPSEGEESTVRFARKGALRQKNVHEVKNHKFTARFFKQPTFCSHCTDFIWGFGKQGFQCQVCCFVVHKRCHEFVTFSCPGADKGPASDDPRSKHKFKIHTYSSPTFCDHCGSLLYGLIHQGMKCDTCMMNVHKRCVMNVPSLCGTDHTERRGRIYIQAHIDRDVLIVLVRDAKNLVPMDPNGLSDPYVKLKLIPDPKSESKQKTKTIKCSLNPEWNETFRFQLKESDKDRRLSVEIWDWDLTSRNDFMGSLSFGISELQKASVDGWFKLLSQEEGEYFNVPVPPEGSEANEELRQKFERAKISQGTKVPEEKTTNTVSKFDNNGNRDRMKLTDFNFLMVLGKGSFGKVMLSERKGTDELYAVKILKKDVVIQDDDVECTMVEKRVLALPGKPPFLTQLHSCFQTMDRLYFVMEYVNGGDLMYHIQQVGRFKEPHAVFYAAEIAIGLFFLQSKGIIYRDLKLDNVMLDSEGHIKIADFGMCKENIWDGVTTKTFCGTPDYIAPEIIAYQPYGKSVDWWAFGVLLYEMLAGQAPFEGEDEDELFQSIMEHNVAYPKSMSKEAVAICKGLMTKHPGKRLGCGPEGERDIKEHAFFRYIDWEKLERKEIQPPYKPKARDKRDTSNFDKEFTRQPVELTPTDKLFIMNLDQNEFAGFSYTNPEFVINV", "details": "at 0.1 µM"}, "[27]": {"target": "Protein kinase C beta type (Homo sapiens) (UniProt P05771)", "details": "at 1 µM"}, "[28]": {"target": "Protein kinase C eta type (Homo sapiens) (UniProt P24723)", "details": "at 0.1 µM"}, "[29]": {"target": "Protein kinase C eta type (Homo sapiens) (UniProt P24723)", "details": "at 1 µM"}, "[30]": {"target": "Protein kinase C gamma type (Homo sapiens) (UniProt P05129)", "details": "at 0.1 µM"}, "[31]": {"target": "Protein kinase C gamma type (Homo sapiens) (UniProt P05129)", "details": "at 1 µM"}, "[32]": {"target": "Protein kinase C iota type (Homo sapiens) (UniProt P41743)", "sequence (P41743 whole entry)": "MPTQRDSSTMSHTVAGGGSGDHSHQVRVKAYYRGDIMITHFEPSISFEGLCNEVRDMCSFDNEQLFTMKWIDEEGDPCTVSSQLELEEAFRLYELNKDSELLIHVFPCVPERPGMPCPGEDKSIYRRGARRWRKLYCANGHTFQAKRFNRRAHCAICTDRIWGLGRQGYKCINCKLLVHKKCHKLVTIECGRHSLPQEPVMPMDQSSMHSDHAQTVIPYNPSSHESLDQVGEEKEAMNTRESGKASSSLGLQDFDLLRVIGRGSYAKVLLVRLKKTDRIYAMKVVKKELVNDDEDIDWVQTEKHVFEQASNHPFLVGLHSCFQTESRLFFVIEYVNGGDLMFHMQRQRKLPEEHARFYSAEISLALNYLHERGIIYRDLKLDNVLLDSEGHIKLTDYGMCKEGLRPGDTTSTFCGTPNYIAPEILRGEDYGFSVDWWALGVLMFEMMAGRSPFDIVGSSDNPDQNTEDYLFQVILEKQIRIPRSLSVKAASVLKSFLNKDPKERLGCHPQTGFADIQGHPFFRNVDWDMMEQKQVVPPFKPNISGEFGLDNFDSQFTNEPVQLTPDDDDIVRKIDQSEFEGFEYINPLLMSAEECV", "details": "at 0.1 µM"}, "[33]": {"target": "Protein kinase C iota type (Homo sapiens) (UniProt P41743)", "details": "at 1 µM"}, "[34]": {"target": "Protein kinase C theta type (Homo sapiens) (UniProt Q04759)", "sequence (Q04759 whole entry, looked up)": "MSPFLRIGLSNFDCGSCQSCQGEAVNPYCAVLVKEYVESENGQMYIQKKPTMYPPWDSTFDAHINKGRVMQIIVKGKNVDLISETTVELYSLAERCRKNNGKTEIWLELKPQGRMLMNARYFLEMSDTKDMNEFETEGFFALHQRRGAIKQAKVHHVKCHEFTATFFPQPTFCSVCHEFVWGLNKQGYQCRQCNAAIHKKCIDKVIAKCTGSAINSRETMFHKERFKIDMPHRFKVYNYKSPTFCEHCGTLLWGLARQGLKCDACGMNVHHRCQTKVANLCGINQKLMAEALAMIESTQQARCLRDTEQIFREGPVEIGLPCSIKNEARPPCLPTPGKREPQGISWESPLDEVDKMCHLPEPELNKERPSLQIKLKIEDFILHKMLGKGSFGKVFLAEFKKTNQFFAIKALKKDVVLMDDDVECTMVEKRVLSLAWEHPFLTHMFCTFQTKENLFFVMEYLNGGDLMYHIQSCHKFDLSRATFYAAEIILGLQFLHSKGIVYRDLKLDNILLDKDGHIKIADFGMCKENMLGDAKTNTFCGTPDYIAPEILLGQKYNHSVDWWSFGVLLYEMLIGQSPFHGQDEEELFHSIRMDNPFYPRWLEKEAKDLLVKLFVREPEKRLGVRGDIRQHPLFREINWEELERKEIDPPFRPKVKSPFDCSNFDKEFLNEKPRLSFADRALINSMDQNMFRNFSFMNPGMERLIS", "details": "at 0.1 µM"}, "[35]": {"target": "Protein kinase C theta type (Homo sapiens) (UniProt Q04759)", "details": "at 1 µM"}, "[36]": {"target": "Protein kinase C beta type (Homo sapiens) (UniProt P05771)", "details": "at 0.1 µM", "remark": "listed apart in the source"}, "[37]": {"target": "Protein kinase C beta type (Homo sapiens) (UniProt P05771)", "details": "at 1 µM", "remark": "listed apart in the source"}, "[38]": {"target": "Serine/threonine-protein kinase D1 (Homo sapiens) (UniProt Q15139)", "sequence (Q15139 whole entry)": "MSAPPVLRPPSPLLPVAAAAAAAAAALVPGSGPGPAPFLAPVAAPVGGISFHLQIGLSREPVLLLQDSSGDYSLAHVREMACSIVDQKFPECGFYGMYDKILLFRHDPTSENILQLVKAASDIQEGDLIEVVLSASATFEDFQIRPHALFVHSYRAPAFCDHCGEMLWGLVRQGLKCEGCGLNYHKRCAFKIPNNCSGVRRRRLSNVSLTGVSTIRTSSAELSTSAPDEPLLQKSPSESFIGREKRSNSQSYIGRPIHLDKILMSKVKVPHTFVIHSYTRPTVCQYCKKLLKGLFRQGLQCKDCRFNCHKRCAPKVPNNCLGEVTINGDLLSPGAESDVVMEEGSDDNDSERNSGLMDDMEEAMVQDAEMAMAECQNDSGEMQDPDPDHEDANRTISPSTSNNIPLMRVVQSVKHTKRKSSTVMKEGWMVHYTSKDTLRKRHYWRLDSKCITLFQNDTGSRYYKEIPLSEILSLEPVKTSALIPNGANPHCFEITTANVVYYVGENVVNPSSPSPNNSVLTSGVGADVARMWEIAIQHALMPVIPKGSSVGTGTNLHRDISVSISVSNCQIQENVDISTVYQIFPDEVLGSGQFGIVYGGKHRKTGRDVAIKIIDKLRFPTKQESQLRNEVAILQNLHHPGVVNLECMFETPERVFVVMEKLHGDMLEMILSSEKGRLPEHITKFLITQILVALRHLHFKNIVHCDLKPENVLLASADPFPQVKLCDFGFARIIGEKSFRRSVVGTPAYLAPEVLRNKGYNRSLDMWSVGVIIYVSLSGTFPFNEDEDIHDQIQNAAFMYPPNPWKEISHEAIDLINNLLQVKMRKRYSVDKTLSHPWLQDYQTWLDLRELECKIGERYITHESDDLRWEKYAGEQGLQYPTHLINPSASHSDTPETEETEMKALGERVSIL", "details": "at 0.1 µM"}, "[39]": {"target": "Serine/threonine-protein kinase D1 (Homo sapiens) (UniProt Q15139)", "details": "at 1 µM"}, "[40]": {"target": "Serine/threonine-protein kinase D2 (Homo sapiens) (UniProt Q9BZL6)", "sequence (Q9BZL6 whole entry)": "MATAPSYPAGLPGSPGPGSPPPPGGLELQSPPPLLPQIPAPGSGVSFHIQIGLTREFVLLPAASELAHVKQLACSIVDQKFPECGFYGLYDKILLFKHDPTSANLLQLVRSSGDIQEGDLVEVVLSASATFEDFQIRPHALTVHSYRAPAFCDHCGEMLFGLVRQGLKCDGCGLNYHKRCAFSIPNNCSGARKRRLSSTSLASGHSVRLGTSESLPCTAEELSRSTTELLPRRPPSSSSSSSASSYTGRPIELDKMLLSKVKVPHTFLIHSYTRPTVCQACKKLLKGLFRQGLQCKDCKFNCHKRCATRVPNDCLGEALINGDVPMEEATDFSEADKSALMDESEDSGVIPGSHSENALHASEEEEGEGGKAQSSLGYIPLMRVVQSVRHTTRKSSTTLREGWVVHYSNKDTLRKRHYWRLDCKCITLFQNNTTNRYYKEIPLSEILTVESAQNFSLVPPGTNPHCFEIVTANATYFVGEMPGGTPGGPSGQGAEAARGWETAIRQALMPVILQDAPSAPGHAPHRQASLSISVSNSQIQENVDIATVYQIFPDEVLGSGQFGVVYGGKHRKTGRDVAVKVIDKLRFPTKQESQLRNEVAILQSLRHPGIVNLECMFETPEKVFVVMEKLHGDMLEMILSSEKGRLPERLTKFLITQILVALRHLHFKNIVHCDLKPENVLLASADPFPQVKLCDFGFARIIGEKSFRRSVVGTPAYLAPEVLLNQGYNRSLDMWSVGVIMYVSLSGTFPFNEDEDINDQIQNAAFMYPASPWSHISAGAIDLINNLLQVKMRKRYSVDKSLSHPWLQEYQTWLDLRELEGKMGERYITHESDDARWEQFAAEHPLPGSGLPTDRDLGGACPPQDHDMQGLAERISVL", "details": "at 0.1 µM"}, "[41]": {"target": "Serine/threonine-protein kinase D2 (Homo sapiens) (UniProt Q9BZL6)", "details": "at 1 µM"}, "[42]": {"target": "Serine/threonine-protein kinase D3 (Homo sapiens) (UniProt O94806)", "details": "at 0.1 µM"}, "[43]": {"target": "Serine/threonine-protein kinase D3 (Homo sapiens) (UniProt O94806)", "details": "at 1 µM"}, "[44]": {"target": "cGMP-dependent protein kinase 1 (Homo sapiens) (UniProt Q13976)", "details": "at 0.1 µM"}, "[45]": {"target": "cGMP-dependent protein kinase 1 (Homo sapiens) (UniProt Q13976)", "details": "at 1 µM"}, "[46]": {"target": "cGMP-dependent protein kinase 2 (Homo sapiens) (UniProt Q13237)", "details": "at 0.1 µM"}, "[47]": {"target": "cGMP-dependent protein kinase 2 (Homo sapiens) (UniProt Q13237)", "details": "at 1 µM"}, "[48]": {"target": "cAMP-dependent protein kinase catalytic subunit PRKX (Homo sapiens) (UniProt P51817)", "details": "at 0.1 µM"}, "[49]": {"target": "cAMP-dependent protein kinase catalytic subunit PRKX (Homo sapiens) (UniProt P51817)", "details": "at 1 µM"}, "[50]": {"target": "Rho-associated protein kinase 1 (Homo sapiens) (UniProt Q13464)", "details": "at 0.1 µM"}, "[51]": {"target": "Rho-associated protein kinase 1 (Homo sapiens) (UniProt Q13464)", "details": "at 1 µM"}, "[52]": {"target": "Rho-associated protein kinase 2 (Homo sapiens) (UniProt O75116)", "details": "at 0.1 µM"}, "[53]": {"target": "Rho-associated protein kinase 2 (Homo sapiens) (UniProt O75116)", "details": "at 1 µM"}, "[54]": {"target": "Ribosomal protein S6 kinase alpha-1 (Homo sapiens) (UniProt Q15418)", "details": "at 0.1 µM"}, "[55]": {"target": "Ribosomal protein S6 kinase alpha-1 (Homo sapiens) (UniProt Q15418)", "details": "at 1 µM"}}, "data": [{"compound": "CNC(=O)Oc1cc(C)c(/C=C/c2cncc(C(=O)NC)c2)c(C)c1", "values": [{"measurement": "inhibition", "setting": "[1]", "result": 1.66, "unit": "%"}, {"measurement": "inhibition", "setting": "[2]", "result": 1.83, "unit": "%"}, {"measurement": "inhibition", "setting": "[3]", "result": 0.76, "unit": "%"}, {"measurement": "inhibition", "setting": "[4]", "result": 1.15, "unit": "%"}, {"measurement": "inhibition", "setting": "[5]", "result": 1.57, "unit": "%"}, {"measurement": "inhibition", "setting": "[6]", "result": 1.51, "unit": "%"}, {"measurement": "inhibition", "setting": "[7]", "result": 2.38, "unit": "%"}, {"measurement": "inhibition", "setting": "[8]", "result": -2.05, "unit": "%"}, {"measurement": "inhibition", "setting": "[9]", "result": 0.83, "unit": "%"}, {"measurement": "inhibition", "setting": "[10]", "result": -7.52, "unit": "%"}, {"measurement": "inhibition", "setting": "[11]", "result": 0.96, "unit": "%"}, {"measurement": "inhibition", "setting": "[12]", "result": 1.01, "unit": "%"}, {"measurement": "inhibition", "setting": "[13]", "result": 0.52, "unit": "%"}, {"measurement": "inhibition", "setting": "[14]", "result": 2.49, "unit": "%"}, {"measurement": "inhibition", "setting": "[15]", "result": -0.65, "unit": "%"}, {"measurement": "inhibition", "setting": "[16]", "result": 2.76, "unit": "%"}, {"measurement": "inhibition", "setting": "[17]", "result": 0.7, "unit": "%"}, {"measurement": "inhibition", "setting": "[18]", "result": 5.41, "unit": "%"}, {"measurement": "inhibition", "setting": "[19]", "result": 2.74, "unit": "%"}, {"measurement": "inhibition", "setting": "[20]", "result": 2.7, "unit": "%"}, {"measurement": "inhibition", "setting": "[21]", "result": 3.92, "unit": "%"}, {"measurement": "inhibition", "setting": "[22]", "result": 1.8, "unit": "%"}, {"measurement": "inhibition", "setting": "[23]", "result": 1.69, "unit": "%"}, {"measurement": "inhibition", "setting": "[24]", "result": 0.7, "unit": "%"}, {"measurement": "inhibition", "setting": "[25]", "result": 2.8, "unit": "%"}, {"measurement": "inhibition", "setting": "[26]", "result": -0.06, "unit": "%"}, {"measurement": "inhibition", "setting": "[27]", "result": 0.33, "unit": "%"}, {"measurement": "inhibition", "setting": "[28]", "result": 0.72, "unit": "%"}, {"measurement": "inhibition", "setting": "[29]", "result": 3.06, "unit": "%"}, {"measurement": "inhibition", "setting": "[30]", "result": 2.88, "unit": "%"}, {"measurement": "inhibition", "setting": "[31]", "result": 5.84, "unit": "%"}, {"measurement": "inhibition", "setting": "[32]", "result": 1.28, "unit": "%"}, {"measurement": "inhibition", "setting": "[33]", "result": 3.8, "unit": "%"}, {"measurement": "inhibition", "setting": "[34]", "result": 0.64, "unit": "%"}, {"measurement": "inhibition", "setting": "[35]", "result": -0.84, "unit": "%"}, {"measurement": "inhibition", "setting": "[36]", "result": 1.05, "unit": "%"}, {"measurement": "inhibition", "setting": "[37]", "result": 0.33, "unit": "%"}, {"measurement": "inhibition", "setting": "[38]", "result": 1.91, "unit": "%"}, {"measurement": "inhibition", "setting": "[39]", "result": 4.8, "unit": "%"}, {"measurement": "inhibition", "setting": "[40]", "result": 3, "unit": "%"}, {"measurement": "inhibition", "setting": "[41]", "result": 4.22, "unit": "%"}, {"measurement": "inhibition", "setting": "[42]", "result": 2.02, "unit": "%"}, {"measurement": "inhibition", "setting": "[43]", "result": 3.35, "unit": "%"}, {"measurement": "inhibition", "setting": "[44]", "result": 3.13, "unit": "%"}, {"measurement": "inhibition", "setting": "[45]", "result": 4.05, "unit": "%"}, {"measurement": "inhibition", "setting": "[46]", "result": 3.07, "unit": "%"}, {"measurement": "inhibition", "setting": "[47]", "result": 5.39, "unit": "%"}, {"measurement": "inhibition", "setting": "[48]", "result": 1.78, "unit": "%"}, {"measurement": "inhibition", "setting": "[49]", "result": 0.62, "unit": "%"}, {"measurement": "inhibition", "setting": "[50]", "result": 0.86, "unit": "%"}, {"measurement": "inhibition", "setting": "[51]", "result": 4.25, "unit": "%"}, {"measurement": "inhibition", "setting": "[52]", "result": 1.43, "unit": "%"}, {"measurement": "inhibition", "setting": "[53]", "result": 3.24, "unit": "%"}, {"measurement": "inhibition", "setting": "[54]", "result": 2.03, "unit": "%"}, {"measurement": "inhibition", "setting": "[55]", "result": 4.8, "unit": "%"}]}]}
